# Results published in a collection of fitness landscapes (doi:10.1126/science.1257360).
# In all, about 140,000 sequences were measured (“enrichment ratio after two sorts for PhoP signalling”: median about 0, highest 2% from about 11 on). What follows is part of a selection rich in the highest values, with near analogues and random picks from the rest.
# B1: PhoQ; a variant is named by its letters at X, in order, P23837 (parent)
# chain: MKKLLRLFFPLSLRVRFLLATAAVVLVLSLAYGMVALIGYSVSFDKTTFRLLRGESNLFYTLAKWENNKLHVELPENIDKQSPTMTLIYDENGQLLWAQRDVPWLMKMIQPDWLKSNGFHEIEADVNDTSLLLSGDHSIQQQLQEVREDDDDAEMTHSVAVNVYPATSRMPKLTIVVVDTIPVELKSSYMVWSWFIYVLSANLLLVIPLLWVAAWWSLRPIEALAKEVRELEEHNRELLNPATTRELTSLVRNLNRLLKSERERYDKYRTTLTDLTHSLKTPLXXLQXXLRSLRSEKMSVSDAEPVMLEQISRISQQIGYYLHRASMRGGTLLSRELHPVAPLLDNLTSALNKVYQRKGVNISLDISPEISFVGEQNDFVEVMGNVLDNACKYCLEFVEISARQTDEHLYIVVEDDGPGIPLSKREVIFDRGQRVDTLRPGQGVGLAVAREITEQYEGKIVAGESMLGGARMEVIFGRQHSAPKDE
# Variants of: B1
# Assay: enrichment ratio after two sorts for PhoP signalling (ratio (wild type AVST 3.29)); higher = more functional
# Conditions: with PhoP (E. coli)
row,Variant,enrichment ratio
1,SYTR,≤ 0.25
2,VVCY,≤ 0.25
3,GKAF,≤ 0.25
4,SEVC,9.44
5,SEGG,9.05
6,SEVG,25.6
7,SEVA,10.3
8,SLVI,2.14
9,SCVR,1.05
10,SEFG,15.8
11,SEVR,12.1
12,SEVI,12.2
13,SLVR,0.339
14,SEFA,1.84
15,SEFE,4.76
16,RKKT,≤ 0.25
17,SLWN,≤ 0.25
18,RRRI,≤ 0.25
19,PERI,≤ 0.25
20,FFGE,≤ 0.25
21,YKRH,≤ 0.25
22,VSRE,≤ 0.25
23,VRMG,≤ 0.25
24,HGFC,≤ 0.25
25,SEMI,17.1
26,SLVS,1.29

row,Variant,enrichment ratio
1,SEMQ,8.89
2,SEWG,17.3
3,SEMK,7.11
4,SCVS,3.13
5,SPWG,≤ 0.25
6,SEMD,1.79
7,SEMS,14.3
8,SEMN,4.75
9,SEVS,20.4
10,SQWG,≤ 0.25
11,HDQV,≤ 0.25
12,HCLM,≤ 0.25
13,NDAA,≤ 0.25
14,NRLG,≤ 0.25
15,NMCH,≤ 0.25
16,HTPK,≤ 0.25
17,PDYQ,≤ 0.25
18,ANWA,≤ 0.25
19,HDKT,≤ 0.25
20,SAHC,≤ 0.25
21,SEGS,4.52
22,SEMG,21.5
23,SEVK,12.3
24,SLVK,1.38
25,SEEG,2.48
26,SEKK,≤ 0.25

row,Variant,enrichment ratio
1,EACH,2.01
2,FYVQ,≤ 0.25
3,GYNI,≤ 0.25
4,LYDQ,≤ 0.25
5,FGLT,9.94
6,FGLS,8.38
7,FGLV,11.7
8,QGLV,7.45
9,FGLA,12.2
10,FPLV,≤ 0.25
11,HKVW,≤ 0.25
12,VDRE,≤ 0.25
13,EAAG,≤ 0.25
14,TSSY,14.6
15,NSSY,≤ 0.25
16,CVSY,≤ 0.25
17,FSSY,0.259
18,KSSY,≤ 0.25
19,CSSY,17.5
20,KMIV,≤ 0.25
21,IVGD,≤ 0.25
22,TDFN,≤ 0.25
23,LNSM,0.463
24,TLSM,25.5
25,CLSF,10.1
26,MNSM,9.22

row,Variant,enrichment ratio
1,AKSM,15.5
2,AHSM,4.11
3,CLSM,22.7
4,TNSM,23.5
5,SLSM,8.94
6,PLSM,≤ 0.25
7,ADSM,≤ 0.25
8,VLSM,0.436
9,IDFI,≤ 0.25
10,NPDM,≤ 0.25
11,PIRV,≤ 0.25
12,EGSN,≤ 0.25
13,PKCK,≤ 0.25
14,RLKF,≤ 0.25
15,AIND,≤ 0.25
16,GVLN,10.1
17,AVSM,11.3
18,KKSM,≤ 0.25
19,ARSM,4.49
20,ALSM,17
21,AVSF,9.87
22,KMSM,≤ 0.25
23,AQSM,10.4
24,AMSM,15.1
25,WISM,≤ 0.25
26,AISM,15.9

row,Variant,enrichment ratio
1,NMSM,≤ 0.25
2,DRSF,≤ 0.25
3,HYGV,≤ 0.25
4,IFME,≤ 0.25
5,FRHK,≤ 0.25
6,PAGH,≤ 0.25
7,QFCS,≤ 0.25
8,SPYV,≤ 0.25
9,WPGT,≤ 0.25
10,YLNI,≤ 0.25
11,ANSF,5.47
12,PLSF,≤ 0.25
13,ALHF,≤ 0.25
14,ALSF,12.1
15,NISM,0.899
16,RISM,≤ 0.25
17,ANSM,16.6
18,TISM,27.4
19,EYYP,≤ 0.25
20,PMHD,≤ 0.25
21,APSK,≤ 0.25
22,YWYS,≤ 0.25
23,KTMK,≤ 0.25
24,RNCC,≤ 0.25
25,KASQ,≤ 0.25
26,QSSQ,11.3

row,Variant,enrichment ratio
1,QASQ,23.3
2,QPSQ,≤ 0.25
3,TPSQ,≤ 0.25
4,FSSQ,≤ 0.25
5,KSSQ,≤ 0.25
6,TSSQ,11.8
7,QASK,≤ 0.25
8,LWCS,≤ 0.25
9,KPGV,≤ 0.25
10,FAWD,≤ 0.25
11,LEFH,≤ 0.25
12,ELWP,≤ 0.25
13,MRDF,≤ 0.25
14,TCQR,4.53
15,MILH,0.967
16,MICC,29.6
17,MQTH,≤ 0.25
18,MQCC,11.8
19,MQCI,1.41
20,MICH,2.87
21,IQVR,≤ 0.25
22,NDHA,≤ 0.25
23,MDME,≤ 0.25
